# The sample as a whole holds a higher share of the strongest signals than the screen did.
# Columns and labels:
# Test in all cases: glycan array binding signal (z-score within array); higher = stronger binding
# Settings in all cases: glycan notation: IUPAC condensed, linker removed
# [1] = biological target: Fuc(a1-2)Gal(b1-3)GalNAc(b1-4)[Neu5Ac(a2-3)]Gal(b1-4)Glc
# Procedure, shortened: (§1)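 Columns mapping to the same glycan were averaged after glycan names were converted to IUPAC-condensed notation. The data come from 3228 arrays in the Consortium for Functional Glycomics database, limited to those with an available protein sequence. Binding is reported as a within-array Z-score averaged across arrays of one protein sequence and across linkers.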
# [2] = biological target: Fuc(a1-2)Gal(b1-3)GlcNAc
# Procedure, shortened: as §1
# [3] = biological target: Fuc(a1-2)Gal(b1-3)GlcNAc(b1-2)Man(a1-3)[Fuc(a1-2)Gal(b1-3)GlcNAc(b1-2)Man(a1-6)]Man(b1-4)GlcNAc(b1-4)GlcNAc
# Procedure, shortened: as §1
# [4] = biological target: Fuc(a1-2)Gal(b1-4)GlcNAc(b1-3)Gal(b1-4)GlcNAc
# Procedure, shortened: as §1
# [5] = biological target: Fuc(a1-2)Gal(b1-4)GlcNAc(b1-3)Gal(b1-4)GlcNAc(b1-2)Man(a1-3)[Fuc(a1-2)Gal(b1-4)GlcNAc(b1-3)Gal(b1-4)GlcNAc(b1-2)Man(a1-6)]Man(b1-4)GlcNAc(b1-4)GlcNAc
# Procedure, shortened: as §1
# [6] = biological target: Fuc(a1-2)Gal(b1-4)[Fuc(a1-3)]GlcNAc(b1-3)GalNAc
# Procedure, shortened: as §1
# [7] = biological target: Fuc(a1-2)Gal6S(b1-4)Glc6S
# Procedure, shortened: as §1
# [8] = biological target: Fuc(a1-2)[Gal(a1-3)]Gal(b1-4)GlcNAc(b1-2)Man(a1-3)[Fuc(a1-2)[Gal(a1-3)]Gal(b1-4)GlcNAc(b1-2)Man(a1-6)]Man(b1-4)GlcNAc(b1-4)GlcNAc
# Procedure, shortened: as §1
# [9] = biological target: Fuc(a1-2)[Gal(a1-4)]Gal(b1-4)GlcNAc
# Procedure, shortened: as §1
# [10] = biological target: Gal(a1-3)Gal(b1-3)[Fuc(a1-4)]GlcNAc(b1-2)Man(a1-3)[Gal(a1-3)Gal(b1-3)[Fuc(a1-4)]GlcNAc(b1-2)Man(a1-6)]Man(b1-4)GlcNAc(b1-4)GlcNAc
# Procedure, shortened: as §1
# [11] = biological target: Gal(a1-3)Gal(b1-4)Glc
# Procedure, shortened: as §1
# [12] = biological target: Gal(a1-3)Gal(b1-4)[Fuc(a1-3)]GlcNAc
# Procedure, shortened: as §1
# [13] = biological target: Gal(a1-3)GalNAc
# Procedure, shortened: as §1
# [14] = biological target: Gal(a1-4)Gal(b1-3)GlcNAc(b1-2)Man(a1-3)[Gal(a1-4)Gal(b1-3)GlcNAc(b1-2)Man(a1-6)]Man(b1-4)GlcNAc(b1-4)GlcNAc
# Procedure, shortened: as §1
# [15] = biological target: Gal(a1-4)Gal(b1-4)GlcNAc(b1-2)Man(a1-3)[Gal(a1-4)Gal(b1-4)GlcNAc(b1-2)Man(a1-6)]Man(b1-4)GlcNAc(b1-4)GlcNAc
# Procedure, shortened: as §1
# [16] = biological target: Gal(a1-4)Gal(b1-4)GlcNAc(b1-3)Gal(b1-4)Glc
# Procedure, shortened: as §1
# [17] = biological target: Gal(b1-3)GlcNAc
# Procedure, shortened: as §1
# [18] = biological target: Gal(b1-3)GlcNAc(b1-3)Gal(b1-4)GlcNAc(b1-3)Gal(b1-4)GlcNAc(b1-2)[Gal(b1-3)GlcNAc(b1-3)Gal(b1-4)GlcNAc(b1-3)Gal(b1-4)GlcNAc(b1-6)]Man(a1-6)[Gal(b1-3)GlcNAc(b1-3)Gal(b1-4)GlcNAc(b1-3)Gal(b1-4)GlcNAc(b1-2)Man(a1-3)]Man(b1-4)GlcNAc(b1-4)[Fuc(a1-6)]GlcNAc
# Procedure, shortened: as §1
# [19] = biological target: Gal(b1-3)GlcNAc(b1-3)GalNAc
# Procedure, shortened: as §1
# [20] = biological target: Gal(b1-3)[Fuc(a1-4)]GlcNAc(b1-6)GalNAc
# Procedure, shortened: as §1
# [21] = biological target: Gal(b1-4)GlcNAc(b1-3)Gal(b1-4)GlcNAc(b1-3)Gal(b1-4)GlcNAc(b1-2)[Gal(b1-4)GlcNAc(b1-3)Gal(b1-4)GlcNAc(b1-3)Gal(b1-4)GlcNAc(b1-6)]Man(a1-6)[Gal(b1-4)GlcNAc(b1-3)Gal(b1-4)GlcNAc(b1-3)Gal(b1-4)GlcNAc(b1-2)Man(a1-3)]Man(b1-4)GlcNAc(b1-4)[Fuc(a1-6)]GlcNAc
# Procedure, shortened: as §1
# [22] = biological target: Gal(b1-4)GlcNAc(b1-3)Gal(b1-4)GlcNAc(b1-3)Gal(b1-4)GlcNAc(b1-3)Gal(b1-4)GlcNAc(b1-2)[Gal(b1-4)GlcNAc(b1-3)Gal(b1-4)GlcNAc(b1-3)Gal(b1-4)GlcNAc(b1-3)Gal(b1-4)GlcNAc(b1-6)]Man(a1-6)[Gal(b1-4)GlcNAc(b1-3)Gal(b1-4)GlcNAc(b1-3)Gal(b1-4)GlcNAc(b1-3)Gal(b1-4)GlcNAc(b1-2)Man(a1-3)]Man(b1-4)GlcNAc(b1-4)[Fuc(a1-6)]GlcNAc
# Procedure, shortened: as §1
# [23] = biological target: Gal(b1-4)GlcNAc(b1-3)Gal(b1-4)GlcNAc(b1-3)Gal(b1-4)GlcNAc(b1-3)Gal(b1-4)GlcNAc(b1-3)Gal(b1-4)GlcNAc(b1-2)Man(a1-3)[Gal(b1-4)GlcNAc(b1-3)Gal(b1-4)GlcNAc(b1-3)Gal(b1-4)GlcNAc(b1-3)Gal(b1-4)GlcNAc(b1-3)Gal(b1-4)GlcNAc(b1-2)Man(a1-6)]Man(b1-4)GlcNAc(b1-4)[Fuc(a1-6)]GlcNAc
# Procedure, shortened: as §1
# [24] = biological target: Gal(b1-4)GlcNAc(b1-6)GalNAc
# Procedure, shortened: as §1
# [25] = biological target: Gal3S(b1-4)[Fuc(a1-3)]GlcNAc
# Procedure, shortened: as §1
# [26] = biological target: Gal3S(b1-4)[Fuc(a1-3)]GlcNAc6S
# Procedure, shortened: as §1
# [27] = biological target: GalNAc(b1-4)GlcNAc(b1-2)Man(a1-3)[GalNAc(b1-4)GlcNAc(b1-2)Man(a1-6)]Man(b1-4)GlcNAc(b1-4)GlcNAc
# Procedure, shortened: as §1
# [28] = biological target: GalNAc(b1-4)GlcNAc(b1-3)GalNAc(b1-4)GlcNAc
# Procedure, shortened: as §1
# [29] = biological target: GlcNAc(a1-4)Gal(b1-4)GlcNAc
# Procedure, shortened: as §1
# [30] = biological target: GlcNAc(b1-2)[GlcNAc(b1-4)]Man(a1-3)[GlcNAc(b1-2)Man(a1-6)]Man(b1-4)GlcNAc(b1-4)GlcNAc
# Procedure, shortened: as §1
# [31] = biological target: GlcNAc(b1-2)[GlcNAc(b1-4)]Man(a1-3)[GlcNAc(b1-4)][GlcNAc(b1-2)[GlcNAc(b1-6)]Man(a1-6)]Man(b1-4)GlcNAc(b1-4)GlcNAc
# Procedure, shortened: as §1
# [32] = biological target: GlcNAc(b1-3)Gal
# Procedure, shortened: as §1
# [33] = biological target: GlcNAc(b1-3)Gal(b1-4)GlcNAc
# Procedure, shortened: as §1
# [34] = biological target: GlcNAc(b1-3)Gal(b1-4)GlcNAc(b1-3)Gal(b1-4)GlcNAc(b1-3)Gal(b1-4)GlcNAc(b1-2)[GlcNAc(b1-3)Gal(b1-4)GlcNAc(b1-3)Gal(b1-4)GlcNAc(b1-3)Gal(b1-4)GlcNAc(b1-6)]Man(a1-6)[GlcNAc(b1-3)Gal(b1-4)GlcNAc(b1-3)Gal(b1-4)GlcNAc(b1-3)Gal(b1-4)GlcNAc(b1-2)Man(a1-3)]Man(b1-4)GlcNAc(b1-4)[Fuc(a1-6)]GlcNAc
# Procedure, shortened: as §1
# [35] = biological target: GlcNAc(b1-3)Gal(b1-4)GlcNAc(b1-3)Gal(b1-4)GlcNAc(b1-3)GalNAc
# Procedure, shortened: as §1
# [36] = biological target: Man(a1-2)Man(a1-3)Man
# Procedure, shortened: as §1
# [37] = biological target: Man(a1-2)Man(a1-3)[Man(a1-2)Man(a1-6)]Man(a1-6)[Man(a1-2)Man(a1-2)Man(a1-3)]Man(b1-4)GlcNAc(b1-4)GlcNAc
# Procedure, shortened: as §1
# [38] = biological target: Man(a1-3)[Man(a1-6)]Man(a1-6)[Man(a1-2)Man(a1-3)]Man(b1-4)GlcNAc(b1-4)GlcNAc
# Procedure, shortened: as §1
# [39] = biological target: Neu5Ac(a2-3)Gal(b1-3)GlcNAc
# Procedure, shortened: as §1
# [40] = biological target: Neu5Ac(a2-3)Gal(b1-4)Glc
# Procedure, shortened: as §1
# [41] = biological target: Neu5Ac(a2-3)Gal(b1-4)GlcNAc(b1-3)Gal(b1-4)GlcNAc(b1-3)GalNAc
# Procedure, shortened: as §1
# [42] = biological target: Neu5Ac(a2-3)Gal(b1-4)[Fuc(a1-3)]GlcNAc(b1-3)GalNAc
# Procedure, shortened: as §1
# [43] = biological target: Neu5Ac(a2-3)Gal(b1-4)[Fuc(a1-3)]GlcNAc(b1-6)[Neu5Ac(a2-3)Gal(b1-3)]GalNAc
# Procedure, shortened: as §1
# [44] = biological target: Neu5Ac(a2-6)Gal
# Procedure, shortened: as §1
# [45] = biological target: Neu5Ac(a2-6)Gal(b1-4)GlcNAc(b1-2)Man(a1-3)[Neu5Ac(a2-6)Gal(b1-4)GlcNAc(b1-2)Man(a1-6)]Man(b1-4)GlcNAc(b1-4)GlcNAc
# Procedure, shortened: as §1
# [46] = biological target: Neu5Ac(a2-6)Gal(b1-4)GlcNAc(b1-3)Gal(b1-4)GlcNAc
# Procedure, shortened: as §1
# [47] = biological target: Neu5Ac(a2-6)Gal(b1-4)GlcNAc(b1-3)Gal(b1-4)GlcNAc(b1-3)Gal(b1-4)GlcNAc(b1-2)Man(a1-3)[Neu5Ac(a2-6)Gal(b1-4)GlcNAc(b1-3)Gal(b1-4)GlcNAc(b1-3)Gal(b1-4)GlcNAc(b1-2)Man(a1-6)]GalNAc
# Procedure, shortened: as §1
binder,measurement,setting,value
PX9961U-pdi-543-24-543 (Parabacteroides distasonis) (protein) EEPVGEFLPGQVESEENIEGIVTGAYAVLDGYYASDAINSGCSNWQFGDVVSDDAYKGGGGTGDQNQIHLMEIFNANPTGIDFEARWAALYEGIKRCNQAIRLLNGSEVKNKEQRLAEMRFLRGHYYFNLKIIYNQIPWIDETLVDPNEYNKKSNIEFSSDQLWEKILEEFSAAYKVLPESQADYGRPTKMAARAYMAKVYLYQSKWKECLEACDEVIQSGKYELFPDFRNVFLPENDNCSEIIFAIQLSINDGSPNNENGSYGDRLLPPGGPYPVYGFLRPTQNLVNAYKTDVKGLPYNDGKDVSENDYVDVRLDHTLARPNIPFMDVQLYDWTPREASVYGPYSPKKRLVSLNSTYYSPIWPYVNALNFYVIRYADLLLWRAEAAIETGDLETGRKYINMIRERAKNTQHVKTMDQSQDAANYKVGVYDEPFKSKNEAVQALRMERRLEMAHEGIRFFDLVRWGVADEVINAYIAKEKVFRSHLQNAHFVKGKHEYFPIPQSMIDICGTEVMKQNPGY,glycan array binding signal (z-score),[1],-0.337
same,glycan array binding signal (z-score),[2],-0.324
same,glycan array binding signal (z-score),[3],7.29
same,glycan array binding signal (z-score),[4],-0.463
same,glycan array binding signal (z-score),[5],-0.241
same,glycan array binding signal (z-score),[6],3.47
same,glycan array binding signal (z-score),[7],-0.226
same,glycan array binding signal (z-score),[8],8.53
same,glycan array binding signal (z-score),[9],-0.379
same,glycan array binding signal (z-score),[10],4.38
same,glycan array binding signal (z-score),[11],-0.175
same,glycan array binding signal (z-score),[12],0.287
same,glycan array binding signal (z-score),[13],-0.348
same,glycan array binding signal (z-score),[14],-0.428
same,glycan array binding signal (z-score),[15],2.13
same,glycan array binding signal (z-score),[16],-0.389
same,glycan array binding signal (z-score),[17],-0.43
same,glycan array binding signal (z-score),[18],4.42
same,glycan array binding signal (z-score),[19],-0.385
same,glycan array binding signal (z-score),[20],3.44
same,glycan array binding signal (z-score),[21],6.31
same,glycan array binding signal (z-score),[22],3.38
same,glycan array binding signal (z-score),[23],7.11
same,glycan array binding signal (z-score),[24],-0.178
same,glycan array binding signal (z-score),[25],-0.303
same,glycan array binding signal (z-score),[26],-0.27
same,glycan array binding signal (z-score),[27],-0.253
same,glycan array binding signal (z-score),[28],0.352
same,glycan array binding signal (z-score),[29],-0.445
same,glycan array binding signal (z-score),[30],-0.415
same,glycan array binding signal (z-score),[31],-0.386
same,glycan array binding signal (z-score),[32],-0.394
same,glycan array binding signal (z-score),[33],-0.432
same,glycan array binding signal (z-score),[34],-0.308
same,glycan array binding signal (z-score),[35],-0.417
same,glycan array binding signal (z-score),[36],-0.489
same,glycan array binding signal (z-score),[37],-0.408
same,glycan array binding signal (z-score),[38],6.64
same,glycan array binding signal (z-score),[39],-0.408
same,glycan array binding signal (z-score),[40],-0.368
same,glycan array binding signal (z-score),[41],-0.376
same,glycan array binding signal (z-score),[42],3.69
same,glycan array binding signal (z-score),[43],1.28
same,glycan array binding signal (z-score),[44],-0.428
same,glycan array binding signal (z-score),[45],-0.347
same,glycan array binding signal (z-score),[46],-0.364
same,glycan array binding signal (z-score),[47],0.5
